Compound activity: PubChem BioAssay, National Center for Advancing Translational Sciences (NCATS)
JMJD2A Tudor: blocks the human JMJD2A Tudor domain; 4.4% of 390,000 active; O75164; Potency, µM (top dose mostly 114 µM), inactives show at the highest dose activity change, negative = inhibition, usual class: inhibitors; AlphaScreen JMJD2A-Tudor / H3K4me3 peptide binding; also: potency is read from the fitted curve at half-maximal effect; % is scaled to controls: 0 for no effect and ±100 for the full control effect; nearly all actives have a fitted effect of over 50% in size
HP1b chromo inh: HP1-beta chromodomain-methylated histone interaction inhibition; P83916; AlphaScreen HP1-beta / biotin-H3K9me3 peptide binding; Potency, µM (titrated, usually from 114 µM), inactives show at the top dose activity change, negative = inhibition, usual class: inhibitors; 0.56% of 390,000 active; AID 540317; also: potency is read from the fitted curve at half-maximal effect; nearly all actives have a fitted effect of over 70% in size
Target sequence (P83916 whole entry, looked up): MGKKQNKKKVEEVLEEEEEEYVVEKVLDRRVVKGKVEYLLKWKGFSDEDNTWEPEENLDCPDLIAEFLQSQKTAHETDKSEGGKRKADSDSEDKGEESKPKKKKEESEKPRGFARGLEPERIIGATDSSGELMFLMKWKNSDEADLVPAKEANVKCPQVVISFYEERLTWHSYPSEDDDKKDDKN
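HP1-beta protein (50 nM final) preincubated 30 min at room temperature with biotinylated H3(1-18)K9me3 peptide (50 nM) in PBS pH 7.4, 0.01% Tween-20, then compound added for 30 min. AlphaScreen streptavidin donor/nickel chelate acceptor beads (10 ug/mL final), 30 min dark, luminescence read.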
PI5P4K alpha inh: inhibitors of human PI5P4K alpha | 1.2% of 330,000 active | PI5P4Kalpha enzyme, ADP-Glo luminescence, 60 min; stronger effect = lower value | P48426 | max response, % | AID 652105; active = max response of -50% or lower; inconclusive = between -30% and -50%; inactive = -30% or higher; also: value at the top dose of about 77 µM; % is scaled to controls: 0 for no effect and ±100 for the full control effect
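Enzyme plus substrate dispensed, test compounds pinned in, then ATP (5 microM final) added. After 60 min at RT, ADP-Glo reagent 1 for 45 min and reagent 2 for 30 min preceded luminescence imaging.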
BAZ2B inh: BAZ2B (human) inhibition; Q9UIF8; Potency, µM (doses to about 114 µM), inactives show top-dose activity change, negative = inhibition, usual class: inhibitors; AID 504333; 4.4% of 360,000 active; AlphaScreen BAZ2B-H3K14Ac peptide displacement; also: potency is read from the fitted curve at half-maximal effect; % is scaled to controls: 0 for no effect and ±100 for the full control effect; nearly all actives have a fitted effect of over 60% in size
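In this displacement format the biotinylated H3(5-23) peptide acetylated at Lys14 serves as ligand at 50 nM, with BAZ2B at 50 nM in PBS pH 7.4 containing 0.01% Tween-20. Donor and acceptor beads are 10 ug/mL final.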
G9a block: inhibitors of human histone lysine methyltransferase G9a. Q96KQ7. G9a H3K9 monomethylation, AlphaScreen, 2 h. Potency, µM (highest dose often 102 µM), inactives show at the top dose activity, negative = inhibition, actives largely listed as inhibitors. 8.8% of 350,000 active. AID 504332; also: potency is read from the fitted curve at half-maximal effect; % is scaled to controls: 0 for no effect and ±100 for the full control effect; nearly all actives have a fitted effect of over 75% in size
Target sequence (Q96KQ7 913-1193 limits assumed): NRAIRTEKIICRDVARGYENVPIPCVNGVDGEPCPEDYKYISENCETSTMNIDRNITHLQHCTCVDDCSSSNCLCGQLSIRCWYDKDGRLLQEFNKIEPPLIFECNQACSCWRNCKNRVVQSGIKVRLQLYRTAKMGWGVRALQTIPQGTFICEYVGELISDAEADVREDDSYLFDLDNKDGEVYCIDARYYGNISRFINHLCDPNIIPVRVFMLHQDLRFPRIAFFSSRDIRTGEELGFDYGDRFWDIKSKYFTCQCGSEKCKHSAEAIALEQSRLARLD
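G9a (20 nM) preincubated 15 min RT with compounds, then 500 nM biotinylated H3K9 peptide and 20 uM SAM added; 2 h RT reaction. Monomethyl-H3K9 product detected by AlphaScreen with anti-H3K9me1 antibody, streptavidin donor and anti-rabbit IgG acceptor beads.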
PLK1 PBD block: inhibitors of human PLK1 polo-box domain binding | Plk1 PBD binding of FITC phosphopeptide, fluorescence polarization | 2.8% of 360,000 active | P53350 | Potency, µM, without a hit: max response, negative = inhibition, most hits filed as inhibitors; also: potency is read from the fitted curve at half-maximal effect; series mostly up to about 57 µM; % is scaled to controls: 0 for no effect and ±100 for the full control effect; nearly all actives have a fitted effect of over 65% in size
* marks the source's active call; other numbers are inactive results; ? = inconclusive; . = no result given; [ ] = another dose, or the depositor's remark. Rows were chosen to be rich in hits. Some 12% of all compounds tested hit in one or more screens of this group. Unless noted, calls follow the shape of the dose curve; as a rule, active = well fitted curve in the direction sought with a large enough effect; inconclusive = small, poorly fitted or top-dose-only effect, or another doubt; inactive = no such curve, though single readings can be large; an effect the other way counts as inactive or inconclusive.

SMILES	JMJD2A Tudor	HP1b chromo inh	PI5P4K alpha inh	BAZ2B inh	G9a block	PLK1 PBD block
Cc1ccc(CC(=S)N2CCOCC2)cc1	-5.6%	-19.5%	-7.0	5.1%	8.91µM*	18.9µM*
CCOc1ccc(NC(=S)NC(=O)Cc2ccccc2)cc1	6.2%	38.8%	9.4	-26.5%	?	-2.9%
c1ccc2nc3c(nc2c1)[nH]c1ccccc13	-18.2%	23.6%	-1.1	-6.9%	-48.0%[59 µM]	-3.1%
COc1ccccc1C(CNC(=O)C(C)Oc1ccc(Br)cc1)N1CCCC1 (centres undefined)	-24.3%	20.1%	4.1	-5.7%	?	2.9%
Cc1ccc(NC(=O)Cc2c(C(=O)O)n(C)c3ccccc23)cc1F	44.7µM*	-20.5%	-14.4	-2.1%	-0.8%	23.8µM*
Cc1cccc(Oc2ccc3c(c2)Oc2ccccc2NC3=O)c1	50.1µM*	-14.9%	.	50.1µM*	3.9%[59 µM]	.
O=NN(CCCl)C(=O)NC1CCCCC1	.	.	.	.	-36.6%[12.7 µM]	.
CCN(CC)S(=O)(=O)c1ccc2oc(C(=O)NCc3ccccc3OC)c(C)c2c1	-3.1%	37.6%	.	1.4%	-27.7%[59 µM]	.
Cc1ccc(NC(=S)N(CCCN2CCCC2)Cc2cccn2Cc2ccc(Cl)cc2)cc1C	50.1µM*	-22.7%	0.5	-14.1%	-14.0%	-8.6%
[O-]/C(=C(\C(=S)Nc1cccc2ccccc12)[n+]1ccccc1)c1ccc(OC(F)F)cc1	-29.1%[57.1 µM]	-24.3%	-1.1	35.5µM*	44.7µM*	-22.4%
CCN(CC)S(=O)(=O)c1ccc(NC(=O)c2c(C)oc3ncnc(N4CCOCC4)c23)cc1	-12.6%	24.2%	.	6.2%[57.1 µM]	-0.6%[59 µM]	.
Clc1ccc(CN2CCC(CNc3ncnc4onc(-c5ccc(Cl)cc5)c34)CC2)cc1	?	13.5%	.	?	-9.4%[59 µM]	.
COC(=O)c1ccccc1NC(=O)C(C)NS(=O)(=O)c1ccc(OC)cc1 (centres undefined)	25.3%[11.4 µM]	-14.7%	-0.7	-4.8%	?	23.8µM*
O=C(O)CSc1ncnc2sc3c(c12)CCC3	-23.6%	36.2%	-68.0*	50.1µM*	-17.1%	-9.4%
O=C(CSc1nnc(COc2ccc(Cl)cc2)o1)N1CCN(c2ccccc2)CC1	?	2.4%	-4.3	-0.1%	?	29.9µM*
O=C(CN1CCN(S(=O)(=O)c2ccc(Cl)cc2)CC1)Nc1ccc2c(c1)OCO2	1.4%[11.4 µM]	-5.5%	3.0	-11.1%	-17.5%	26.7µM*
N#Cc1c(C#N)c(-c2ccccc2)n(-c2ccc(C(=O)O)cc2)c1N	-19.6%	17.6%	-17.3	?	56.2µM*	-4.6%
OCc1ccccc1-c1nc(NCC2CC2)nc2ccsc12	.	.	0.8	.	.	-13.6%
O=C(NC(=S)Nc1nc(-c2ccccc2)cs1)c1cncc(Br)c1	-22.0%	-6.9%	.	9.0%[57.1 µM]	-12.5%	-11.5%
C=CCn1c(N2CCN(c3ccc(OC)cc3)CC2)nc2c1c(=O)n(C)c(=O)n2C	-25.5%	-5.2%	-1.3	?	18.3%[59 µM]	8.1%
Cc1ccc(C2=Nc3ccccc3SC(c3cccc([N+](=O)[O-])c3)C2)cc1 (centres undefined)	?	7.9%	1.6	22.4µM*	44.7µM*	0.7%
N#CC1(C#N)CC(C=O)=C(N)C1(C#N)CC(=O)c1ccc(F)cc1 (centres undefined)	-9.4%[57.1 µM]	-17.7%	-0.5	-33.5%	31.6µM*	?
COCCCN=C1NN=C(c2cc(C)n(Cc3ccccc3Cl)c2C)CS1	?	?	-13.6	39.8µM*	28.2µM*	-20.5%
O=C1c2ccccc2NC(c2ccccc2OCc2ccccc2)N1Cc1ccco1 (centres undefined)	-10.0%[57.1 µM]	11.8%[57 µM]	.	.	.	.
CCN1CCN(c2cc(C)c3cc(NC(=O)c4ccc(Br)o4)ccc3n2)CC1	?	6.0%	0.2	70.8µM*	?	-0.6%
CC(=O)/C(=N\Nc1ccc(C)cc1)N1CCOCC1	-16.7%	14.7%	-0.7	-1.0%	28.2µM*	3.1%
Cc1ccc(S(=O)(=O)N2C(c3cccc(Cl)c3)CC=C(C(=O)O)C2c2cccc(Cl)c2)cc1 (centres undefined)	.	.	2.9	.	.	-3.6%
